# PubChem BioAssay AID488984 (The Scripps Research Institute Molecular Screening Center, 2010)
# Calls of active or inactive are those of the source. Rule as the data show it: active = inhibition above about 55%; inactive = the rest.
# System: SARS coronavirus 3C-like protease (3CLpro, nsp5)
# Assay: blockers of SARS 3CLpro activity – biochemical, fluorescence, set 2, late-stage follow-up (AID 488984)
# Settings: recombinant 3CLpro, fluorogenic peptide cleavage; at 100 µM; active compounds read high
row,SMILES,inhibition
1,CC(C)(C)NC(=O)C(c1cccnc1)N(C(=O)c1ccc(C#N)cc1)c1ccc(OCF)cc1 (centres undefined),-7.47% (inactive)
2,CC(C)C(=O)Nc1ccc(N(C(=O)Cn2nnc3ccccc32)C(C(=O)NC(C)(C)C)c2ccsc2)cc1 (centres undefined),96.7% (active)
3,CC(C)(C)NC(=O)C(c1ccsc1)N(C(=O)c1ccc(C#N)cc1)c1ccc(C(C)(C)C)cc1 (centres undefined),22.7% (inactive)
4,Cc1nc2ccccc2n1CC(=O)N(c1ccc(N)cc1)C(C(=O)NC(C)(C)C)c1ccsc1 (centres undefined),1.01% (inactive)
5,CC(C)(C)NC(=O)C(c1cccnc1)N(C(=O)c1ccco1)c1ccc(C(C)(C)C)cc1 (centres undefined),102% (active)
6,CCC(=O)Nc1ccc(N(C(=O)Cn2cnc3ccccc32)C(C(=O)NC(C)(C)C)c2ccsc2)cc1 (centres undefined),61.1% (active)
7,CC(C)c1ccc(N(C(=O)Cc2c[nH]c3ccccc23)C(C(=O)NC(C)(C)C)c2cccnc2)cc1 (centres undefined),3.78% (inactive)
8,CC(C)(C)NC(=O)C(c1ccsc1)N(C(=O)c1ccc(C(F)(F)F)nc1)c1ccc(C(C)(C)C)cc1 (centres undefined),19.7% (inactive)
9,Cc1nccn1CC(=O)N(c1ccc(N)cc1)C(C(=O)NC(C)(C)C)c1ccsc1 (centres undefined),6.79% (inactive)
10,CC(C)(C)NC(=O)C(c1ccsc1)N(C(=O)Cc1c[nH]c2ccccc12)c1ccc(OCF)cc1 (centres undefined),35.6% (inactive)
11,CC(C)(C)NC(=O)C(c1cccnc1)N(C(=O)Cc1cccc2ccccc12)c1ccc(OCF)cc1 (centres undefined),3.12% (inactive)
12,CC(C)c1ccc(N(C(=O)c2ccc(C#N)cc2)C(C(=O)NC(C)(C)C)c2cccnc2)cc1 (centres undefined),-3.85% (inactive)
13,CC(C)(C)NC(=O)C(c1cccnc1)N(C(=O)c1ccc(C(F)(F)F)nc1)c1ccc(F)cc1 (centres undefined),10.5% (inactive)
14,CC(C)(C)NC(=O)C(c1cccnc1)N(C(=O)c1ccc(C#N)cc1)c1ccc(F)cc1 (centres undefined),-13.5% (inactive)
15,CC(C)(C)NC(=O)C(c1ccsc1)N(C(=O)c1cccc2c1CCCC2)c1ccc(OCF)cc1 (centres undefined),12.6% (inactive)
16,CC(C)(C)NC(=O)C(c1ccsc1)N(C(=O)c1n[nH]c2ccccc12)C1CC1 (centres undefined),13% (inactive)
17,CC(C)(C)NC(=O)C(c1cccnc1)N(C(=O)c1ccc(C#N)cc1)C1CC1 (centres undefined),-4.03% (inactive)

row,SMILES,inhibition
1,CC(C)c1ccc(N(C(=O)c2ccco2)C(C(=O)NC(C)(C)C)c2cccnc2)cc1 (centres undefined),65.6% (active)
2,CC(C)(C)NC(=O)C(c1cccnc1)N(C(=O)Cc1cccc2ccccc12)C1CC1 (centres undefined),2.44% (inactive)
3,CC(C)(C)NC(=O)C(c1ccsc1)N(C(=O)c1cccc2c1CCCC2)c1ccc(C(C)(C)C)cc1 (centres undefined),12.9% (inactive)
4,CC(C)c1ccc(N(C(=O)c2cccc3c2CCCC3)C(C(=O)NC(C)(C)C)c2ccsc2)cc1 (centres undefined),7.39% (inactive)
5,CC(C)(C)NC(=O)C(c1cccnc1)N(C(=O)Cc1c[nH]c2ccccc12)c1ccc(C(C)(C)C)cc1 (centres undefined),30.6% (inactive)
6,CCC(=O)Nc1ccc(N(C(=O)Cn2c(C)nc3ccccc32)C(C(=O)NC(C)(C)C)c2ccsc2)cc1 (centres undefined),0.52% (inactive)
7,CC(=O)Nc1ccc(N(C(=O)Cn2c(C)nc3ccccc32)C(C(=O)NC(C)(C)C)c2ccsc2)cc1 (centres undefined),2.27% (inactive)
8,CCC(=O)Nc1ccc(N(C(=O)Cn2nnc3ccccc32)C(C(=O)NC(C)(C)C)c2ccsc2)cc1 (centres undefined),94.2% (active)
9,CC(C)(C)NC(=O)C(c1ccsc1)N(C(=O)c1ccco1)c1ccc(F)cc1 (centres undefined),11.2% (inactive)
10,CC(C)(C)NC(=O)C(c1cccnc1)N(C(=O)Cc1cccnc1)c1ccc(F)cc1 (centres undefined),5.7% (inactive)
11,CC(C)(C)NC(=O)C(c1ccsc1)N(C(=O)Cc1cccnc1)c1ccc(C(C)(C)C)cc1 (centres undefined),37.4% (inactive)
12,CC(C)c1ccc(N(C(=O)Cc2c[nH]c3ccccc23)C(C(=O)NC(C)(C)C)c2ccsc2)cc1 (centres undefined),7.61% (inactive)
13,CC(C)(C)NC(=O)C(c1cccnc1)N(C(=O)c1cccc2c1CCCC2)c1ccc(C(C)(C)C)cc1 (centres undefined),12.7% (inactive)
14,CC(C)(C)NC(=O)C(c1cccnc1)N(C(=O)c1ccc(C(F)(F)F)nc1)c1ccc(OCF)cc1 (centres undefined),13.7% (inactive)
15,CC(C)c1ccc(N(C(=O)c2cccc3c2CCCC3)C(C(=O)NC(C)(C)C)c2cccnc2)cc1 (centres undefined),-5.03% (inactive)
16,CC(C)(C)NC(=O)C(c1ccsc1)N(C(=O)Cc1cccnc1)C1CC1 (centres undefined),25.9% (inactive)
17,CC(C)c1ccc(N(C(=O)c2ccco2)C(C(=O)NC(C)(C)C)c2ccsc2)cc1 (centres undefined),6.57% (inactive)
